Reference: PubChem BioAssay (NCATS)
Inconclusive results are not listed. A call without a number means that no potency is given here. Calls of active or inactive are those of the source. The call rests on the fitted dose curve; in most records, active means well fitted cell-killing curve with a large enough effect; inconclusive means small, poorly fitted or top-dose-only effect, or effect the other way; inactive means no such curve, though single readings can be large or run the other way.
Potency means the concentration at half of the fitted maximal effect.

Assay: Quantitative High-Throughput drug screen in 47 multiple myeloma cell lines against the NCATS MIPE library collection: KMS28BM_JCRB cell viability assay (AID 1919874); further: nearly all actives have a fitted effect of over 35% in size
Settings: CellTiter-Glo ATP, 48 h; series mostly up to 45.8 µM
Text: PI: Beverly A. Mock Ph.D.
Laboratory of Cancer Biology and Genetics,
Center for Cancer Research, National Cancer Institute,
National Institute of Health, Bethesda, Maryland
Drug resistance and disease progression are common in multiple myeloma (MM) patients, underscoring the need for new therapeutic combinations. […] We hypothesized that effective combinations would reduce MYC expression and enhance p16 activity. […] These preclinical data identify potentially useful drug combinations for evaluation in drug-resistant MM and reveal potential mechanisms of combined drug sensitivity.
Described herein is the primary MIPE qHTS used to cherrypick compounds. Validated compounds were then further tested for potential synergistic activiy.
[1] Peat TJ, Gaikwad SM, Dubois W, Gyabaah-Kessie N, Zhang S, Gorjifard S, Phyo Z, Andres M, Hughitt VK, Simpson RM, Miller MA, Girvin AT, Taylor A, Williams D, D'Antonio N, Zhang Y, Rajagopalan A, Flietner E, Wilson K, Zhang X, Shinn P, Klumpp-Thomas C, McKnight C, Itkin Z, Chen L, Kazandijian D, Zhang J, Michalowski AM, Simmons JK, Keats J, Thomas CJ, Mock BA. Drug combinations identified by high-throughput screening promote cell cycle transition and upregulate Smad pathways in myeloma. Cancer Lett. 2023 Aug 1;568:216284. doi: 10.1016/j.canlet.2023.216284. Epub 2023 Jun 24. PMID: 37356470; PMCID: PMC10408729.
SEQUENCE No. (e.g., 1, 2, 3, etc.); […] (e.g., Cells, Incubation, Reagent, etc.); VALUE and DESCRIPTION.
1; Cells; 5 uL; white, solid bottom 1536-well Greiner assay plate.
2; Compounds; 23 nL; Kalypsis pin tool (Wako USA) equipped with a 1536-well pin head to transfer to the assay plates.
3; Incubation; 48 hours; 37C incubation.
4; Reagent;5uL; CellTiter Glo (Promega).
5; Detector; 425V; Luminescence; Viewlux PerkinElmer.
NOTES (numbers refer to Sequence numbers above)
1. The cell-based screening methods employed in this study were like those previously published. Briefly, the corresponding myeloma cell lines were screened in 1,536-well plates with 500 cells, 5-uL per well for inhibition of cell viability (assessed by measuring ATP levels with CellTiterGlo).
2. NCATS MIPE 4.0 library of approved and investigational drugs were added using the Kalypsis pin tool. Wells treated with DMSO only for 100% viability and media only for 0% viability were used as controls.
3. The assay plates were covered and incubated for 48 hours in a 37C, 5% CO2 incubator with controlled humidity.
4. After 48 hours, CellTilter-GloTM luminescent substrate mix (Promega) reagent was added to the assay plate and plates we incubated for 5 min at room temperature.
5. Signal was measured as median relative luminescence units on a ViewLux (PerkinElmer) multiplate reader.
[1] Heske CM, Davis MI, Baumgart JT, Wilson K, Gormally MV, Chen L, Zhang X, Ceribelli M, Duveau DY, Guha R, Ferrer M, Arnaldez FI, Ji J, Tran HL, Zhang Y, Mendoza A, Helman LJ, Thomas CJ. Matrix Screen Identifies Synergistic Combination of PARP Inhibitors and Nicotinamide Phosphoribosyltransferase (NAMPT) Inhibitors in Ewing Sarcoma. Clin Cancer Res. 2017 Dec 1;23(23):7301-7311. doi: 10.1158/1078-0432.CCR-17-1121. Epub 2017 Sep 12. PMID: 28899971; PMCID: PMC6636827.
With `NC(=O)NO` the Potency was 0.935 µM (active). In the case of `CC(C(=O)O)c1cccc(C(=O)c2ccccc2)c1` (stereo not given), the Potency is reported as “inactive”. For `Fc1ccc([C@@H]2CCNC[C@H]2COc2ccc3c(c2)OCO3)cc1`, the Potency was 20.9 µM (active). For `CC(COc1ccccc1)N(CCCl)Cc1ccccc1` (stereo not given), the Potency was 18.7 µM (active). With `C[C@](N)(Cc1ccc(O)c(O)c1)C(=O)O` the Potency was “inactive”. For `CN(C)CCCN1c2ccccc2CCc2ccc(Cl)cc21`, the Potency was 20.9 µM (active). With `CN1CCN(CCCN2c3ccccc3Sc3ccc(Cl)cc32)CC1` the Potency was 20.9 µM (active). In the case of `NCCCCCC(=O)O`, the Potency is reported as “inactive”. In the case of `CCCCc1oc2ccccc2c1C(=O)c1cc(I)c(OCCN(CC)CC)c(I)c1`, the Potency is reported as 20.9 µM (active). In the case of `CN1CCN(C2=Nc3cc(Cl)ccc3Nc3ccccc32)CC1`, the Potency is reported as “inactive”. With `CCN1CCCC1CNC(=O)c1cc(S(=O)(=O)CC)c(N)cc1OC` (stereo not given) the Potency was “inactive”. For `CCc1cccc2c3c([nH]c12)C(CC)(CC(=O)O)OCC3` (stereo not given), the Potency was “inactive”. For `CC[C@@]1(O)C(=O)OCc2c1cc1n(c2=O)Cc2cc3c(CN(C)C)c(O)ccc3nc2-1`, the Potency was 0.662 µM (active). For `Clc1ccc(C(c2ccccc2Cl)C(Cl)Cl)cc1` (stereo not given), the Potency was 16.6 µM (active). With `CN(C)c1nc(N(C)C)nc(N(C)C)n1` the Potency was “inactive”. For `CC(C)NCC(O)COc1ccc(CCOCC2CC2)cc1` (stereo not given), the Potency was “inactive”. For `COc1ccc2c(c1)c(CC(=O)O)c(C)n2C(=O)c1ccc(Cl)cc1`, the Potency was “inactive”. In the case of `OCCN(CCO)c1nc(N2CCCCC2)c2nc(N(CCO)CCO)nc(N3CCCCC3)c2n1`, the Potency is reported as 16.6 µM (active). In the case of `CC(C)C(=O)Nc1ccc([N+](=O)[O-])c(C(F)(F)F)c1`, the Potency is reported as “inactive”. For `Nc1nnc(-c2cccc(Cl)c2Cl)c(N)n1`, the Potency was “inactive”. For `CN(C)C(=O)C(CCN1CCC(O)(c2ccc(Cl)cc2)CC1)(c1ccccc1)c1ccccc1`, the Potency was 18.7 µM (active). For `NCCc1cnc[nH]1`, the Potency was “inactive”. With `COc1nc(C)nc(Cl)c1NC1=NCCN1` the Potency was “inactive”. In the case of `OCCN1CCN(CCCN2c3ccccc3Sc3ccc(C(F)(F)F)cc32)CC1`, the Potency is reported as 23.5 µM (active). With `Cc1ccc(C(=O)Nc2ccc(S(=O)(=O)O)c3cc(S(=O)(=O)O)cc(S(=O)(=O)O)c23)cc1NC(=O)c1cccc(NC(=O)Nc2cccc(C(=O)Nc3cc(C(=O)Nc4ccc(S(=O)(=O)O)c5cc(S(=O)(=O)O)cc(S(=O)(=O)O)c45)ccc3C)c2)c1` the Potency was “inactive”. With `Cn1cnc2c1c(=O)[nH]c(=O)n2C` the Potency was 14.8 µM (active). With `COc1ccc(C2CNC(=O)C2)cc1OC1CCCC1` (stereo not given) the Potency was “inactive”. For `COc1ccccc1OCC(O)CN1CCN(CC(=O)Nc2c(C)cccc2C)CC1` (stereo not given), the Potency was “inactive”. In the case of `CCC1(c2ccccc2)C(=O)NCNC1=O`, the Potency is reported as “inactive”. With `O=C1Cc2cc(CCN3CCN(c4nsc5ccccc45)CC3)c(Cl)cc2N1` the Potency was 23.5 µM (active). For `CC(C)(Oc1ccc(C2CC2(Cl)Cl)cc1)C(=O)O` (stereo not given), the Potency was “inactive”. With `Cc1ccccc1N1C(=O)c2cc(S(N)(=O)=O)c(Cl)cc2NC1C` (stereo not given) the Potency was “inactive”. For `COc1ccccc1N1CCN(CC(O)COc2cccc3ccccc23)CC1` (stereo not given), the Potency was 13.2 µM (active). In the case of `CC(C)(C)C(=O)Oc1ccc(S(=O)(=O)Nc2ccccc2C(=O)NCC(=O)O)cc1`, the Potency is reported as “inactive”. In the case of `CC1COc2c(N3CCN(C)CC3)c(F)cc3c(=O)c(C(=O)O)cn1c23` (stereo not given), the Potency is reported as “inactive”. For `Nc1c2c(nc3ccccc13)CCCC2`, the Potency was 16.6 µM (active). For `Cc1cc(C(C)(C)C)c(O)c(C)c1CC1=NCCN1`, the Potency was “inactive”. For `CN(C)CCC=C1c2ccccc2C=Cc2ccccc21`, the Potency was 3.72 µM (active). In the case of `CC1(C)O[C@H]2CC(=O)OC[C@]23[C@H]2CC[C@@]4(C)[C@H](c5ccoc5)OC(=O)[C@H]5O[C@]54[C@]2(C)C(=O)C[C@@H]13`, the Potency is reported as “inactive”. With `CN(C)C(=N)N=C(N)N` the Potency was “inactive”.
